# Measurements reported in PubChem BioAssay (NCATS).
# Active and inactive are the calls of the source. The call rests on the fitted dose curve; in most records, active means well fitted curve in the direction sought with a large enough effect; inconclusive means small, poorly fitted or top-dose-only effect, or another doubt; inactive means no such curve, though single readings can be large or run the other way.
# Assay: Cellular Toxicity (caspase-3) BJ (AID 658)
# Settings: BJ fibroblasts, luminescence, normalized: DMSO 0%, staurosporine 100%; series mostly up to 91.7 µM; caspase-3 activation: at the top concentration
# Text: NIH Chemical Genomics Center [NCGC]
# NIH Molecular Libraries Screening Centers Network [MLSCN]
# National Institutes of Environmental Health Sciences [NIEHS]
# National Toxicology Program [NTP]
# We have developed a 1536-well cell-based assay for quantitative high throughput screening (qHTS) against a number of cell lines to determine in vitro caspase 3/7 activity of small molecules. This particular assay uses BJ cell line which is derived from normal human foreskin fibroblast.
# NCGC Assay Protocol Summary:
# The Caspase-Glo 3/7 assay (Promega) is a homogeneous method to measure caspase-3 and caspase-7 activities in cultured cells. The quantitation of caspase 3/7 activity is based on the cleavage of a peptide-aminoluciferin substrate. After caspase cleaves the substrate the free aminoluciferin is liberated and serves as the substrate of luciferase, which generates the light. The luminescent signal is proportional to amount of caspase 3/7 activity present.
# Using the Caspase-Glo 3/7 assay, the amount of caspase 3/7 activity was measured in the BJ cell line with complete culture medium following compound treatment for 16 hours. The assay was performed in opaque white 1536-well plates. In the screen, staurosporine and tamoxifen were used as positive controls. Library compounds were measured for their ability to cause the activation of caspase 3/7 in the cell line, as reflected by an increase in luminescence signal, in a concentration-dependent manner. Data were normalized to the controls for basal activity (DMSO only) and 100% stimulation (10 uM staurosporine). AC50 values were determined from concentration-response data modeled with the standard Hill equation.
# qHTS protocol for caspase 3/7 assay in the BJ cells
# [Step] [Parameter] [Value] [Description]
# 1. Reagent; 5 uL; 1000 the BJ cells/well
# 2. Time; 5 hr; 37 °C incubation
# 4. Controls; 23 nL; Tamoxifen 0.23 uM to 100 uM & staurosporine 1.4 pM to 100 uM
# 5. Time; 16 hr; 37 °C incubation
# 6. Reagent; 5 uL; Caspase-Glo 3/7 reagent
# 7. Time; 1 hr; Room Temperature
# 8. Detection; Luminescence; Viewlux plate reader
# Keywords: caspase 3/7, apoptosis, the BJ cell line, luminescence, NTPHTS, NTPHTS_NCGC, NIEHS, EPA, DSSTox, MLSMR, MLSCN, NIH Roadmap, qHTS, NCGC
row,SMILES,caspase-3 activation
1,Cc1cc(C)c(N)cc1C,-1.4% (inactive)
2,C[C@@H]1CC2(OC3C[C@@]4(C)C5=CC[C@H]6C(C)(C)C(O[C@@H]7OC[C@@H](O)[C@H](O)[C@H]7O)CC[C@@]67C[C@@]57CC[C@]4(C)C31)OC(O)C1(C)OC21 (stereo not given in full),-0.982% (inactive)
3,CCCCC(CC)C(=O)O (stereo not given),-1.91% (inactive)
4,Nc1cccc([N+](=O)[O-])c1,-0.0948% (inactive)
5,O=Cc1cccc(Br)c1,-0.756% (inactive)
6,Nc1cccc(N)c1,1.53% (inactive)
7,OC1CCCC1,1.22% (inactive)
8,COCCOC(=O)c1ccccc1C(=O)OCCOC,-0.0751% (inactive)
9,C=Cc1ccc(C=C)cc1,0.334% (inactive)
10,CC(C)(C)OCC1CO1 (stereo not given),0.901% (inactive)
11,Nc1cc(S(=O)(=O)O)ccc1O,-0.161% (inactive)
12,Cc1ccc(C(=O)O)cc1,-0.888% (inactive)
13,O=CNc1ccccc1,0.449% (inactive)
14,COC(=O)CCCC(=O)OC,-0.753% (inactive)
15,Cc1cccc(C)c1[N+](=O)[O-],0.991% (inactive)
16,CC(C)=C1CCC(C)CC1=O (stereo not given),-1.35% (inactive)
17,Nc1cccc(C(F)(F)F)c1,-0.0871% (inactive)
18,CC(=O)c1ccc([N+](=O)[O-])cc1,0.479% (inactive)
19,O=C(O)c1ccccc1Cl,-0.918% (inactive)
20,CCN(Cc1ccccc1)c1ccccc1,-0.556% (inactive)

row,SMILES,caspase-3 activation
1,O=[N+]([O-])c1cccc(Cl)c1,-1.38% (inactive)
2,CC1CCCO1 (stereo not given),-0.943% (inactive)
3,O=[N+]([O-])c1c(Cl)cc(Cl)cc1Cl,2.59% (inactive)
4,NC(=O)NC(N)=O,-1.45% (inactive)
5,NC(=O)c1ccccc1[N+](=O)[O-],-1.29% (inactive)
6,Cc1ccc2oc(=O)ccc2c1,1.26% (inactive)
7,Cc1ccc(C)c([N+](=O)[O-])c1,-0.0558% (inactive)
8,CCCCCCCN,-1.02% (inactive)
9,O=C(O)c1cccc([N+](=O)[O-])c1,-0.0512% (inactive)
10,CCNc1cc(O)ccc1C,1.55% (inactive)
11,Cc1ccc2ccccc2c1[N+](=O)[O-],-1.08% (inactive)
12,O=C(Cl)c1c(Cl)cccc1Cl,-1.21% (inactive)
13,C=CCOC(=O)COCCC(C)C,-0.276% (inactive)
14,CC(=O)Nc1cccc(N)c1,0.888% (inactive)
15,CCOc1ccc(NC(C)=O)cc1N,0.582% (inactive)
16,CCCOCC(C)OCC(C)O (stereo not given),0.305% (inactive)
17,Cc1ccc(Br)cc1,-1.94% (inactive)
18,CC(C)(O)C(=O)O,0.593% (inactive)
19,O=C(O)c1ccc(C(=O)O)cc1,-0.529% (inactive)
20,OC/C(Br)=C(\Br)CO,1.44% (inactive)
